Reference: PubChem BioAssay (NCI)
Values joined by “and” are separate entries in the source; they are usually repeats but may differ in a detail not shown here. Equal values may be shown once. About 83,000 compounds went through this panel and 20% of them were active in at least one assay; those are over-represented in the sample as a whole.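 For each line, cells grew in 96-well plates with the test compound present at a single concentration for 48 hours.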 Active and inactive are the calls of the source. Rule for the calls: active = growth percent below 10; inactive = the rest.

Experiments:
Experiment in all cases: NCI-60 one-dose screen, 48 h (100 = growth as untreated, 0 = no growth, -100 = all killed)
[1] = tested on: DU-145 prostate; settings: 10 µM unless noted
[2] = tested on: K-562 leukemia; settings: 10 µM
[3] = tested on: MALME-3M melanoma; settings: 10 µM
[4] = tested on: MDA-MB-231 breast; settings: 10 µM
[5] = tested on: RXF 393 renal; settings: 10 µM unless noted
[6] = tested on: SF-268 CNS; settings: 10 µM
[7] = tested on: SF-295 CNS; settings: 10 µM
[8] = tested on: SF-539 CNS; settings: 10 µM
[9] = tested on: UACC-257 melanoma; settings: 10 µM
[10] = tested on: M14 melanoma; settings: 10 µM
[11] = tested on: HCT-15 colon; settings: 10 µM
[12] = tested on: HT29 colon; settings: 10 µM
[13] = tested on: SNB-75 CNS; settings: 10 µM
[14] = tested on: SNB-19 CNS; settings: 10 µM
[15] = tested on: U251 CNS; settings: 10 µM unless noted
[16] = tested on: PC-3 prostate; settings: 10 µM
[17] = tested on: SK-MEL-5 melanoma; settings: 10 µM unless noted
[18] = tested on: UACC-62 melanoma
[19] = tested on: LOX IMVI melanoma; settings: 10 µM unless noted

SMILES	growth [1]	growth [2]	growth [3]	growth [4]	growth [5]	growth [6]	growth [7]	growth [8]	growth [9]	growth [10]	growth [11]	growth [12]	growth [13]	growth [14]	growth [15]	growth [16]	growth [17]	growth ([18]; 10 µM)	growth [19]	growth ([18]; 100 µM)
Clc1cc(Cl)c(Cl)nn1	115% (inactive)	106% (inactive)	109% (inactive)	105% (inactive)	122% (inactive)	101% (inactive)	107% (inactive)	100% (inactive)	70.4% (inactive)	93% (inactive)	107% (inactive)	99.2% (inactive)	107% (inactive)	94.2% (inactive)	81.1% (inactive)	80.9% (inactive)	103% (inactive)	88.7% (inactive)	95.7% (inactive)	
COC(=O)C1=COC(C)C2C[n+]3ccc4c([nH]c5ccccc54)c3CC12 (centres undefined)	112% (inactive) and 108% (inactive)	93.7% (inactive) and 85.2% (inactive)	105% (inactive) and 93.8% (inactive)	101% (inactive) and 73.2% (inactive)	112% (inactive)	99.1% (inactive) and 96.2% (inactive)	102% (inactive) and 90.8% (inactive)	105% (inactive)	106% (inactive) and 95.1% (inactive)		104% (inactive) and 101% (inactive)	99.4% (inactive) and 81.3% (inactive)	83.3% (inactive) and 92.8% (inactive)	101% (inactive) and 90.3% (inactive)	101% (inactive) and 88.4% (inactive)	92% (inactive) and 75.7% (inactive)	100% (inactive) and 93.6% (inactive)	91.1% (inactive) and 83.1% (inactive)	98.9% (inactive) and 98% (inactive)	52.7% (inactive) and 32.5% (inactive)
Nc1c2ccccc2nc2ccccc12	16.3% (inactive) and 40.9% (inactive)	1.31% (active) and 11.9% (inactive) and 27% (inactive)	5.23% (active) and 42% (inactive) and 34% (inactive)	25.2% (inactive) and 40.1% (inactive) and 35.4% (inactive)	8.02% (active) and -6.66% (active) and 44.2% (inactive)	24.2% (inactive) and 47.3% (inactive)	-24.9% (active) and 25.7% (inactive) and 49.5% (inactive)	21.7% (inactive) and 23.4% (inactive) and 29.2% (inactive)	-31.3% (active) and 25.4% (inactive) and 53.5% (inactive)		5.79% (active) and 15.8% (inactive) and 26.5% (inactive)	-21.6% (active) and 20.8% (inactive) and 19.9% (inactive)	33.1% (inactive) and 51.8% (inactive) and 89.3% (inactive)	22.5% (inactive) and 39.8% (inactive)	6.74% (active) and 26.5% (inactive) and 34.7% (inactive)	23.7% (inactive) and 9.05% (active) and 41.1% (inactive)	5.28% (active) and 19.7% (inactive) and 39.5% (inactive)	13.9% (inactive) and 36.3% (inactive) and 27.3% (inactive)	-53.7% (active) and 14.9% (inactive) and 12.4% (inactive)	
COc1ccc(CC(=O)c2ccc(O)cc2O)cc1	138% (inactive)	98.7% (inactive)	128% (inactive)	117% (inactive)	144% (inactive)	132% (inactive)	113% (inactive)	99.3% (inactive)	119% (inactive)	103% (inactive)	131% (inactive)	112% (inactive)	111% (inactive)	121% (inactive)	116% (inactive)	109% (inactive)	103% (inactive)	120% (inactive)	108% (inactive)	
CN(C)C(=S)SC(=S)N(C)C	108% (inactive) and 104% (inactive)	58% (inactive) and 75.7% (inactive)	84.7% (inactive) and 85% (inactive)	105% (inactive) and 122% (inactive)	108% (inactive) and 109% (inactive)	107% (inactive) and 95.8% (inactive)	100% (inactive) and 101% (inactive)	93.5% (inactive) and 101% (inactive)	96.5% (inactive) and 77.5% (inactive)		87.5% (inactive) and 95.5% (inactive)	82.2% (inactive) and 59.8% (inactive)	97.2% (inactive) and 89.7% (inactive)	98.7% (inactive) and 109% (inactive)	96.1% (inactive) and 97.1% (inactive)	93.1% (inactive) and 89.6% (inactive)	92.9% (inactive) and 99% (inactive)	92.1% (inactive) and 103% (inactive)	99.8% (inactive) and 90.9% (inactive)	
CCCCCCCCCCCC[N+](C)(C)Cc1ccccc1	24.8% (inactive)	-5.13% (active)	-19.2% (active)	25.3% (inactive)	-38.7% (active)	8.3% (active)	46.3% (inactive)	53.6% (inactive)	2.24% (active)		90.8% (inactive)	5.91% (active)	-12.7% (active)	20.5% (inactive)	17.3% (inactive)	-18.7% (active)	-87.1% (active)	-41.2% (active)	25.9% (inactive)	
O=C(O)COc1ccc(OCC(=O)O)cc1	5.6% (active)	20% (inactive)	21.3% (inactive)	27.8% (inactive)	24.7% (inactive)	14.2% (inactive)	-9.53% (active)	-0.842% (active)		20.7% (inactive)	71.7% (inactive)	5.13% (active)	-11.9% (active)	8.27% (active)	-0.509% (active)	31% (inactive)	2.69% (active)	-3.08% (active)	-64.4% (active)	
